This is part of a sample that, as a whole, favours compounds with a hit. Of some 83,000 tested, about 20% had one in any assay.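 Results are percent growth after 48 hours of single-concentration exposure. 100 means growth as in untreated cells, lower positive values show inhibition; negative values down to -100 show cell death.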 Values without a mark were called inactive. The source made the active and inactive calls.

For this assay, the system named is SN12C renal. As to the kind of experiment: NCI-60 one-dose screen, 48 h (100 = growth as untreated, 0 = no growth, -100 = all killed). As to conditions: 10 µM. On the procedure: Growth inhibition of the SN12C human tumor cell line is measured as a screen for anti-cancer activity. Cells are grown in 96 well plates and exposed to the test compound for 48 hours. Compounds are tested at a single concentration, which is 10^-5 M for most compounds. The reported endpoint is percent growth (GI% or GIPRCNT), where numbers from 0 - 100% represent growth inhibition, and numbers from -100% - 0 represent cell death. For example, a value of 40 represents 60% growth inhibition. A value of 0 means no net growth occurred over the course of the experiment. A value of -40 indicates 40% of cells at the beginning of the experiment died by the end of the experiment. A value of -100 means all cells are dead at the end of the experiment.
NCI-60 Human Tumor Cell Lines Screen was performed using the standard one-dose NCI protocol, which is described in more detail at https://dtp.cancer.gov/discovery_development/nci-60/default.htm.
Compounds with GIPRCNT values below 10 were considered active. Activity score was based on GIPRCNT using the following formula: […]
Score is 0 for GIPRCNT values of 100 or above, 50 for GIPRCNT values of 0, and 100 for GIPRCNT values of -100.
`COc1cc(CSc2nc3ccc(C)cc3c(=O)n2Cc2ccccc2)cc(OC)c1OC`: the growth is 40%.

With `COc1ccc(/C(=C/c2cc(OC)c(OC)cc2[N+](=O)[O-])C(=O)O)cc1`, the growth was 104%. The same measure for `O=C(O)c1cc(C(F)(F)F)cc(C(F)(F)F)c1`: 104%. The same measure for `CCOc1nc(-c2ccccc2)cc2c(O)c(C(=O)NCCCO)[nH]c(=O)c12`: 103%; for `Cn1c(N)c(N=Cc2ccccc2)c(=O)n(C)c1=O`: 104%; for `CCOc1nc(-c2ccccc2)cc2c(O)c(C(=O)NC(C)C)[nH]c(=O)c12`: 114%. Under `Cc1cc(Cl)ccc1Nc1nc(C(F)(F)F)ccc1C(=O)N/N=C/c1ccccc1Cl` stands 19.6%. In the case of `C[C@]12CC[C@H]3[C@@H](CCC4=CC(=O)CC[C@@]43C)[C@@H]1CC[C@@H]2c1csc(N)n1`, the growth is 71.8%. The same measure for `CN(C)c1ccc2cc(-c3cc4c(oc3=O)-c3ccccc3OC4O)c(=O)oc2c1` (stereo not given): 57.9%; for `Cc1cccc2c1O/C(=C\c1ncc([N+](=O)[O-])n1C)C2=O`: -48.5% (active); for `CCOC(=O)[C@@H]1[C@H](c2ccccc2)[C@H]([N+](=O)[O-])[C@H](c2cn(-c3ccccc3)nc2C)N1Cc1ccccc1`: 88.8%.

On to `O=C(Nc1cccc(C(F)(F)F)c1)C(Cl)Cl`, for which the growth is 105%.

For the compound `CCOC(=O)C1=C(Nc2ccc(OC)cc2)C(N)=NC1=N`, the growth was 57%. The same measure for `COc1ccc(-c2nnc(COc3ccc(NC(=O)Nc4ccccc4)cc3F)o2)cc1`: 91.1%. As for `CCCCOCC(=O)NC(NP(=O)(N(C)C)N(C)C)C(Cl)(Cl)Cl` (stereo not given), the growth is 110%. For the compound `O=C(c1ccccc1)C(Sc1ccccc1)c1ccccc1` (stereo not given), the growth was 87.7%. Under `COc1ccc2nc(-c3ccccc3)cc(C(C)=O)c2c1` stands 94.9%.

For the compound `Cc1ccc(C2C=C(c3ccc(Cl)cc3)N=C3SC=CN32)c(Br)c1` (stereo not given), the growth was 94%.

Consider `COc1ccc(-c2cc(/C=C/C(=O)c3ccc(N)cc3)[nH]n2)cc1OC`, for which the growth was 35.1%.

With `COc1ccc(-c2nc(-c3nc4ccc(C)cc4[nH]3)c3ccccn23)cc1`, the growth was 44.9%. In the case of `C/C(=N\NC(N)=S)C(C)(C)O`, the growth is 87.1%. For the compound `O=C(COc1ccc(-c2nc3ccccc3[nH]2)cc1)N=Nc1c(O)[nH]c2ccccc12`, the growth is 91.7%. Under `CCCCCCCCCCCCCCCC(=O)N1CCN(C)CC1` stands 74.6%; under `C#CCn1c(-c2cccc(OCCCCl)c2)nc2c1c(=O)n(C)c(=O)n2C`, 84.5%; under `COc1ccc(C(C)=O)cc1N1C(=O)C2C(C1=O)C1(c3ccccc3)C(=O)C2(c2ccccc2)C(c2ccc(C)cc2)=C1c1ccc(C)cc1` (stereo not given), 26.2%.

For the compound `COc1nc2c(c(=O)[nH]1)C(c1ccc(Oc3ccnc4cc(Cl)ccc34)c(OC)c1)C=C(c1cc(OC)c(OC)c(OC)c1)N2` (stereo not given), the growth is 90.7%.

On to `COc1cc(-c2nc3ccccc3[nH]2)ccc1OCc1nnc(-c2ccc(Br)cc2)o1`, for which the growth is 85.8%. Under `O=c1oc2c3ccc4cnccc4c3[nH]c2c2ccccc12` stands 73.8%; under `COc1cc(C2C=C(c3ccc(Cl)cc3)N=C3SC(C)=CN32)cc(OC)c1OC` (stereo not given), 90.6%; under `COc1cc(C2c3cc4c(cc3C(O)C(CO)C2CO)OCO4)cc(OC)c1OC` (stereo not given), 46.1%. The same measure for `C#C[C@]1(O)CC[C@H]2[C@@H]3CC[C@H]4CC(F)(F)CC[C@]4(C)[C@H]3CC[C@@]21C`: 87.4%.

As for `CC1(C)CC(=O)c2c(nc3ccc(Cl)cc3c2-c2ccccc2)C1`, the growth was 92.5%. The same measure for `CCc1nn2c(-c3ccccc3)c(-c3cc(OC)c(OC)c(OC)c3)nc2s1`: 88.1%; for `CC(=O)Nc1ccc2c(c1)C(N1CC3CCC(CC3)C1)c1ccccc1-2` (stereo not given): 86.8%; for `C#Cc1ccc(-n2c(/C=C/c3cc(OC)c(OC)c(OC)c3)nc3ncccc3c2=O)cc1`: 82.1%.

As to `COc1cc(-c2n/c(=C\c3c(O)[nH]c4ccccc34)cc3c2=Nc2ccccc2-3)cc(OC)c1OC`, the growth is 34.3%. Under `COc1ccc(C(=O)c2sc3nc(-c4cccs4)ccc3c2N)cc1OC` stands 62%.

As for `NS(=O)(=O)c1ccc(N2N=C(c3ccc(-c4ccccc4)cc3)CC2c2ccc(Cl)cc2)cc1` (stereo not given), the growth was 67.4%. Regarding `C=CCn1c(C)nc2cc(Nc3nc(Nc4ccc5nc(C)n(CC=C)c5c4)c4ccccc4n3)ccc21`, the growth is -69.6% (active). The same measure for `COc1ccc(/C=C2\SC(=S)N(CCCN3CCOCC3)C2=O)c(OC)c1`: 93.8%.

The record behind these values is PubChem BioAssay (NCI).
